The results in this text go back to article PMC7819943, “Rice protein-binding microarrays: a tool to detect cis-acting elements near promoter regions in rice”.

Whole data set: some 35,000 sequences, median “fluorescence intensity (a.u.)” near 10,000, cut for the highest 2% near 52,000. Many of the other results were omitted from the sample, so the highest values are more common in it than they were.

The assay has as its target T1, OsWOX13 (Oryza sativa, UniProt Q5QMM3 1-267).
T1 sequence: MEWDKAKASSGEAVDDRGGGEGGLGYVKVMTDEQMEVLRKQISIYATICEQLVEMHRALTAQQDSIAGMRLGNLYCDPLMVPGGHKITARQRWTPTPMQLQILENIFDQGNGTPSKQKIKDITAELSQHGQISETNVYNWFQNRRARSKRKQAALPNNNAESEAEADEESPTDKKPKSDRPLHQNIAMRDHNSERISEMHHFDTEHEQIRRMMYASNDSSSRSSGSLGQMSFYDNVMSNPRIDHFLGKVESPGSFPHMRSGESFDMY
The assay can be described thus: protein-binding microarray (RPBM); PBS, 2% BSA, 51.3 ng/ul salmon testes DNA, 50 uM zinc acetate, 200 nM TF, 25 C, 1 h; high values mean tight binding. As to conditions: protein: recombinant; tags: N-terminal polyhistidine and DsRed monomer fusion (pET32a); label: CyDye5-dUTP incorporated in the synthesized complementary strand; 3' TTTTT single-stranded linker to array surface; dsDNA, one strand shown. The essentials:
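Ni–NTA purification followed expression in E. coli BL21-CodonPlus of transcription factors fused N-terminally to a polyhistidine tag and DsRed. At 200 nM in PBS with 2% BSA, salmon testes DNA and 50 µM zinc acetate, the protein was incubated for 1 h at 25 °C with a custom Agilent array that had been primer-extended with Cy5-dUTP and blocked with 2% BSA. After washing, the array was read on an Axon 4000B scanner. The binding signal is per-feature fluorescence intensity in arbitrary units.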
“TGGAGAGTTTTGATTGGTTGGGAAGAGAATGTTGATAGAGCGGAGTCACCTAGTGCAG”: the binding signal was 20200 fluorescence intensity (a.u.).
The same measure for “AATGCAGGAACAGCATAAGCTTTGCGTATATTTGTATTAACGGAGTCACCTAGTGCAG”: 65500 fluorescence intensity (a.u.); for “AAATGTCTTGTAGATTGATATATTACATGGAACAAAATTTCGGAGTCACCTAGTGCAG”: 3240 fluorescence intensity (a.u.).
To “CCAGTGATCAATTTAGCTCCATTTCACTAGTGCAATCTGTCGGAGTCACCTAGTGCAG” belongs 9160 fluorescence intensity (a.u.); to “ATCAAATCAATAATTGAATATATTTTCATAATAAATTTGTCGGAGTCACCTAGTGCAG”, 29400 fluorescence intensity (a.u.).
In the case of “CAACTAAACTTTTAATTTTAGCATAAACTAAACAGACCCACGGAGTCACCTAGTGCAG”, the binding signal is 5430 fluorescence intensity (a.u.).
To “GAAGATGATGATGATTTAGCATGCAAATGAGCAGTTGACACGGAGTCACCTAGTGCAG” belongs 13800 fluorescence intensity (a.u.).
To “TCCTAGGTGATCTGGGTGATTGTGAGTGAGTTTTGTTTCGCGGAGTCACCTAGTGCAG” belongs 4180 fluorescence intensity (a.u.); to “ATATTGATTAGGCTCTCGGCTCTCTATTTAACCAACTGAACGGAGTCACCTAGTGCAG”, 34300 fluorescence intensity (a.u.).
With “CATGATTTGACAATATGGTGATACAGTAAATATTTGCTAACGGAGTCACCTAGTGCAG”, the binding signal is 40600 fluorescence intensity (a.u.).
For the sequence “AGAATTGATTAGCTCTTGTTTCTATCATGTTAAACACATTCGGAGTCACCTAGTGCAG”, the binding signal was 33000 fluorescence intensity (a.u.).
As for “ATGGTTGATTGCTTGATCAAGGCATGCATCACTTGCTATGCGGAGTCACCTAGTGCAG”, the binding signal is 55800 fluorescence intensity (a.u.).
For “CACTAATTGATCAATTGCACAACAAATTGCTTGAATAACGCGGAGTCACCTAGTGCAG”, the binding signal was 59900 fluorescence intensity (a.u.).
To “AGAAATTGATTCGTCGAGGATATTGATCTATTAGTAAATGCGGAGTCACCTAGTGCAG” belongs 36700 fluorescence intensity (a.u.).
“CTTATTCACTTGTGATTGTGATGATTAGCGAACAGAGTTGCGGAGTCACCTAGTGCAG”: the binding signal is 18700 fluorescence intensity (a.u.).
The same measure for “TCAAATAATTTCGGTCAGAAATTTCCGAAATTTTGGTAATCGGAGTCACCTAGTGCAG”: 7080 fluorescence intensity (a.u.).
Take “TAGCTAATTTGCACCCACATGCATGTGCTTCGAGTAGTTACGGAGTCACCTAGTGCAG”: the binding signal was 7070 fluorescence intensity (a.u.).
With “ATTTAATTAATATGTTAATGAGCTAATCCGTTTTCGGGACCGGAGTCACCTAGTGCAG”, the binding signal is 52300 fluorescence intensity (a.u.).
“TACTAATGATTTTATGTAGAACATCATCACATATCTTATACGGAGTCACCTAGTGCAG”: the binding signal is 15800 fluorescence intensity (a.u.).
To “AGCCTAATTAATCCGTCATCAGCAAATGTTTATTGTAGCACGGAGTCACCTAGTGCAG” belongs 29700 fluorescence intensity (a.u.); to “CTCAACATGAACTTCTTGATTACCTGTGACCCAGCCACGGCGGAGTCACCTAGTGCAG”, 3150 fluorescence intensity (a.u.).
For the sequence “ATCTTAATTTACCTTTCACTGCATCTAATATGTCACTTTGCGGAGTCACCTAGTGCAG”, the binding signal was 20700 fluorescence intensity (a.u.).
Regarding “TGCTTGTAATTTCTATAAAATTAGCAGTATTTTGATGCTACGGAGTCACCTAGTGCAG”, the binding signal is 9240 fluorescence intensity (a.u.).
Consider “GAACTTTACCGAATTTGTAAATTAGATGTAAACTCATTTTCGGAGTCACCTAGTGCAG”, for which the binding signal is 3580 fluorescence intensity (a.u.).
To “GGCTTTCCAGTTGATAAATCAATCATCATCCCCTTGATCGCGGAGTCACCTAGTGCAG” belongs 8410 fluorescence intensity (a.u.); to “CTCAAAAGTTTGGGTTGATCGATCATTTGCCTACCGAAACCGGAGTCACCTAGTGCAG”, 65500 fluorescence intensity (a.u.).
Regarding “TTGATTGAAATTGGAGATGATGTGACTGAAAAGTTGTGTGCGGAGTCACCTAGTGCAG”, the binding signal is 41800 fluorescence intensity (a.u.).
The same measure for “GTGATGATTTATTTTCGAACTATCTAGCTATTTATCTAGACGGAGTCACCTAGTGCAG”: 9370 fluorescence intensity (a.u.).
The same measure for “TTATTAGATTGACTATAGATAAATTAGATAAATTGGAGTTCGGAGTCACCTAGTGCAG”: 53600 fluorescence intensity (a.u.); for “CCTTGCAATCATTCATCAGAGGAGGAGTTCTACAGTGATGCGGAGTCACCTAGTGCAG”: 3760 fluorescence intensity (a.u.).
Regarding “AGATCTGATTGATATTGATCCATCGCCGATCGATTGATCACGGAGTCACCTAGTGCAG”, the binding signal was 53800 fluorescence intensity (a.u.).
The same measure for “TTCCGGACGTGTGATTGCGATGAGACGTGTTGCAATATCCCGGAGTCACCTAGTGCAG”: 7260 fluorescence intensity (a.u.); for “AATAAGGGACTTAATTAGTCTAGGTTAAACTGGATGTTGCCGGAGTCACCTAGTGCAG”: 4640 fluorescence intensity (a.u.); for “GTAAATATTAATGAATTGCTTGTTTATGTTTAAATAAATGCGGAGTCACCTAGTGCAG”: 4960 fluorescence intensity (a.u.).
Regarding “AGTGACCTCAATTGATCATTCCCTCATCCTTTAGTCAAGCCGGAGTCACCTAGTGCAG”, the binding signal was 3990 fluorescence intensity (a.u.).
The same measure for “TGAGGAGCAATTAATGAGTTTGATGGACAGAGATAATAGCCGGAGTCACCTAGTGCAG”: 9490 fluorescence intensity (a.u.); for “GCTAATTAACTGTGATTGCAAGAAGGAAAACCATAGAAGGCGGAGTCACCTAGTGCAG”: 53800 fluorescence intensity (a.u.); for “AGTTTATGATAATTTAAATTTATATAGTATGTAGAATGGTCGGAGTCACCTAGTGCAG”: 14400 fluorescence intensity (a.u.).
Take “ATTGATTGATCAAGACTGCATGGCAATACTCGACGTGCTGCGGAGTCACCTAGTGCAG”: the binding signal is 64800 fluorescence intensity (a.u.).
The same measure for “ATATAATGGGCACTATGATTTGCTCTAAATATTGGTCATTCGGAGTCACCTAGTGCAG”: 28800 fluorescence intensity (a.u.); for “ATATTCAGCTGATTGGGGCATTGGGTATTTGCAGTGAGCACGGAGTCACCTAGTGCAG”: 18500 fluorescence intensity (a.u.).
As for “GATGTGATTGAAAGTTTGTGTGTGTATGACAGTTTGATGTCGGAGTCACCTAGTGCAG”, the binding signal is 61700 fluorescence intensity (a.u.).
The same measure for “GCAAATTGAATTAATTCGTGTGATATTTGTTCTGCACCGGCGGAGTCACCTAGTGCAG”: 59500 fluorescence intensity (a.u.); for “GGCTTCCTTAATTGTACATGTCTCTCTTCATTCTGCTGCACGGAGTCACCTAGTGCAG”: 5930 fluorescence intensity (a.u.).
